Assay results: paper PMC4336329 (PLoS ONE, 2015)
About 14,000 (4.5%) of roughly 310,000 compounds showed an effect of 50% or more. Effects have a minus sign here. The sample as a whole holds a higher share of strong results than the screen did.

The compounds below were run against human ether-à-go-go-related gene (hERG) potassium channel (human, UniProt Q12809) (assay: primary screen, population patch clamp on CHO cells stably expressing hERG; higher = less effect of the substance).
Experimental: Briefly, Chinese hamster ovary (CHO) cells stably expressing the hERG channel were dislodged from tissue culture flasks and dispensed into PPC plates. […] During the recording, background leak currents were estimated by a 100 ms step to -80 mV from an initial holding potential of -70 mV and subtracted from the subsequent current measurement. The campaign was conducted in two phases using slight differences in recording protocol. In the first phase, the initial voltage pulse used a 100 ms step to -30 mV from a holding potential of -70 mV, a 2 s conditioning step to +25 mV, and a 2 s test step to -30 mV. During the second phase of the screen, the potential during the conditioning step was raised to +45 mV. In both phases of the campaign, a secondary voltage pulse was applied using the same parameters as the second phase initial pulse. The initial and secondary pulses were applied in the absence of compound, and upon application of 1 μM and 10 μM test concentrations. […]
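Further: peak tail current of the secondary pulse compared with the same well before compound.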

Sequence of human ether-à-go-go-related gene (hERG) potassium channel (Q12809 whole entry, looked up): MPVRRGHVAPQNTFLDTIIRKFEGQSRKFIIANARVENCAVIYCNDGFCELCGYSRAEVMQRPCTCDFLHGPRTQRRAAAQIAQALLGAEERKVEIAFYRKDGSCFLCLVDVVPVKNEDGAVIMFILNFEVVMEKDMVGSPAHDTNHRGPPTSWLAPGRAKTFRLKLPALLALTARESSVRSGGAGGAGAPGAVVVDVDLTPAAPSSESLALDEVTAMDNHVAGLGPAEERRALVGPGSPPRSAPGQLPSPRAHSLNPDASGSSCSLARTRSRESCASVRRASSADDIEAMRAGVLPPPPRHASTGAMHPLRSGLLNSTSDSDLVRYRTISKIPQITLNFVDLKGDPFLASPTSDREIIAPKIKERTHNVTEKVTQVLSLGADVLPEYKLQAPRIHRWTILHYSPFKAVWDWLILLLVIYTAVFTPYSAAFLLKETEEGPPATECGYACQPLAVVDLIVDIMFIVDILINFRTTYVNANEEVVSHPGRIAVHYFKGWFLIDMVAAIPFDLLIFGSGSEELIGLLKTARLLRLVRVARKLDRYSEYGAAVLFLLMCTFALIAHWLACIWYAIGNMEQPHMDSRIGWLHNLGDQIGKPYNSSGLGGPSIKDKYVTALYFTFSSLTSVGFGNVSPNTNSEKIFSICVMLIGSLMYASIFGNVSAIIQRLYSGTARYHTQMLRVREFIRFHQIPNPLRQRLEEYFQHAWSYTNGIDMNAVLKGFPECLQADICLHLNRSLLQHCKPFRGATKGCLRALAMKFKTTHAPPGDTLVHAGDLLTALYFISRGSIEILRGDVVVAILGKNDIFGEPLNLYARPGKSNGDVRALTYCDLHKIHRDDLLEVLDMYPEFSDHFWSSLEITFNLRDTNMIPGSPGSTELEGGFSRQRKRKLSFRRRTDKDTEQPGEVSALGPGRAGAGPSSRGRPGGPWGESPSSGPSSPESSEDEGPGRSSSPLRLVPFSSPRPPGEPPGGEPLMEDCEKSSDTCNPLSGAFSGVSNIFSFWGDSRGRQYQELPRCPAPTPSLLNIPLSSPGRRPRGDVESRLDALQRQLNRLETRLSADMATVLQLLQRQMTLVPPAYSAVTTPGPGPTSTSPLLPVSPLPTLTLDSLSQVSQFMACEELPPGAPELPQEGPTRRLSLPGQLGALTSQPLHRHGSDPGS

Structure (SMILES) | hERG current change (%, negative = inhibition) at 10uM [%]
O=C(N/N=C/c1c[nH]c2ccc(Br)cc12)c1ccn(Cc2ccc(Cl)cc2Cl)n1 | 6.95
Cc1cccc2sc(N(CCCN(C)C)C(=O)COc3ccc(Cl)cc3)nc12.Cl | -60.5
Br.O=C(CSc1nc2ccccc2c(=O)n1-c1ccccc1)c1cccc([N+](=O)[O-])c1 | -7.38
Cl.O=C(CN1CCCCC1)c1ccc2c(c1)OCO2 | -4.7
COC(=O)C1=C(C(=O)OC)[C@@H]2N(C)c3ccccc3[C@@]23C[C@@H](C(=O)OC)N(C(=O)COCc2ccccc2)C3=N1 | -9.16
COC(=O)c1sc2nc(SCc3cccc(Cl)c3)n(N)c(=O)c2c1C | 1.39
CCOc1ccc(-c2cc(N)n(S(=O)(=O)c3ccc(OC)cc3)n2)cc1 | 10.7
OCCC1CN(Cc2ccccc2O)CCN1CCCc1ccccc1 (centres unmarked) | -74.8
COc1cc(CN2CCC(n3nccc3NC(=O)c3ccc4c(c3)OCO4)CC2)ccc1O | -6.7
COC(=O)Nc1ncc(CN2C(=O)c3ccccc3C2=O)s1 | -23
O=C(COC(=O)c1ccco1)NC(c1ccccc1)c1ccccc1 | 3.56
Cc1ccc(C)c(N2CCN(CCN3CCCCC3)CC2)c1.Cl | -3.6
C/C(=N/NC(=O)c1ccc(Cl)cc1Cl)c1cccnc1 | 16.4
CN(C)CCNC(=O)C(=O)Nc1ccc2c(c1)N(S(=O)(=O)c1cccs1)CCC2 | -2.98
Cc1ccccc1OC(C)C(=O)NCCC1=CCCCC1 (centres unmarked) | -1.85
Cc1ccc(OC2CCN(C(=O)C3CCC(=O)N(C4CC4)C3)CC2)cc1 (centres unmarked) | -15.8
CCOc1ccc(/C=N/NC(=O)NC23CC4CC(CC(C4)C2)C3)cc1O | -10.9
O=C(NCc1ccccc1F)C1CCCN(c2cnccn2)C1 (centres unmarked) | 13.4
COc1ccc(C(CC(=O)N2CCC3(CC2)OCCO3)NS(=O)(=O)c2ccc(F)cc2)cc1 (centres unmarked) | -2.22
COc1ccc(N2CCOCC2)c(NC(=O)c2cccnc2)c1 | 12.8
COCCN(Cc1ccccc1)C(=O)c1cccc(S(=O)(=O)N2CCN(c3ccc(F)cc3)CC2)c1 | -64.6
O=C(CN1CCC(n2nnc3cc(F)ccc32)CC1)NNC(=O)c1ccccc1 | -11.9

Structure (SMILES) | hERG current change (%, negative = inhibition) at 10uM [%]
CCn1cc(C(=O)O)c(=O)c2cnc(N3CCN(C(=S)Nc4ccccc4C(F)(F)F)CC3)nc21 | 6.26
CCn1c(SCC(=O)NC2CCCC2)nnc1-c1ccco1 | 14.8
Cc1ccc(C(=O)N2N=C(c3ccc(NS(C)(=O)=O)cc3)CC2c2cccs2)cc1 (centres unmarked) | -23.1
COc1ccccc1C(=O)C1CCCN(C(=O)c2cc(CC(C)C)nc(C)n2)C1 (centres unmarked) | -60.5
Cn1cc(Cl)c(-c2nc3ccccc3[nH]2)n1 | -1.45
Cc1nc2cc(C(F)(F)F)ccc2n1C1CCN(CC(=O)NC(C)(C)C)CC1 | -19.4
COc1ccc(CNC(=O)CCSCc2ccc(C)cc2)cc1 | -16.2
Cc1cccc(C)c1OCCNC(=O)OCc1ccccc1 | -6.74
C=CCn1c(SCC(=O)N(C)C2CCS(=O)(=O)C2)nc2ccccc2c1=O (centres unmarked) | -50
Cc1cc(C(C)(C)C)cc(C)c1C(=O)O | 0.0126
COc1ccc(N2CCN(CC(=O)Nc3ccc(C)c(C)c3)CC2)cc1 | -17.3
CC(=O)N(Cc1ccc(Br)cc1)c1cccc(C)c1C | 3.64
C=CCn1c(SCn2nnc3ccccc3c2=O)nnc1C1CCCCC1 | -14.1
Cc1ccccc1N1CCN(CCCCN2C(=O)C3CCCN3C2=O)CC1.Cl.O (centres unmarked) | -65.4
CCCCCN(C(=O)CCC(=O)OCc1cccc(Cl)c1)c1c(N)n(CCCC)c(=O)[nH]c1=O | 8.16
Oc1ccccc1Nc1ccccn1 | 6.88
Cc1ccc(-n2cc(CNCCN3CCOC3=O)c(-c3cccc(C)c3)n2)cc1 | -69.1
Cc1cccc(NC(=O)C2CCCN2/C=C/C(=O)C(F)(F)F)c1C (centres unmarked) | 4.61
COc1ccccc1-n1cnc2sc(C)c(C)c2c1=O | 5.71
CCc1ccccc1NC(=O)C/C(C)=N/NC(=O)COc1ccccc1C | 9.02
CCN1CCN(CCCN(Cc2ccco2)C(=S)Nc2ccccc2Cl)CC1 | -53.5
COc1ccc(-n2cc(CNCc3cnc4ccccn34)c(-c3cccc(F)c3)n2)cc1 | -30.2
